Measured values published in PubChem BioAssay (NCATS).
Records with an inconclusive call do not appear. The source made the active and inactive calls. Calls come from the whole dose curve; as a rule, active = well fitted inhibition curve with a large enough effect; inconclusive = small, poorly fitted or top-dose-only effect; inactive = no such curve, though single readings can be large or run the other way.

target: Cytochrome P450 3A4 (Homo sapiens) (UniProt P08684); experiment: qHTS Assay for Inhibitors and Substrates of Cytochrome P450 3A4 (AID 884); details: recombinant CYP3A4, Luciferin-PPXE luminescence; series mostly up to 57.1 µM; activity change, negative = inhibition: at the top concentration; note: nearly all actives have a fitted effect of over 50% in size
Summary of the method: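 Luminescent readout of luciferin produced by CYP3A4 (20 nM) dealkylation of Luciferin-PPXE, 25 uM (its KM). NADPH-driven reaction ran 60 min at RT after 10 min compound preincubation; data scaled to 57 uM ketoconazole as 100% inhibition.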
% is set by controls: 0 for no effect and ±100 for the full control effect; potency is the fitted concentration of half-maximal effect.

Sequence of Cytochrome P450 3A4 (Homo sapiens) (P08684 whole entry, looked up): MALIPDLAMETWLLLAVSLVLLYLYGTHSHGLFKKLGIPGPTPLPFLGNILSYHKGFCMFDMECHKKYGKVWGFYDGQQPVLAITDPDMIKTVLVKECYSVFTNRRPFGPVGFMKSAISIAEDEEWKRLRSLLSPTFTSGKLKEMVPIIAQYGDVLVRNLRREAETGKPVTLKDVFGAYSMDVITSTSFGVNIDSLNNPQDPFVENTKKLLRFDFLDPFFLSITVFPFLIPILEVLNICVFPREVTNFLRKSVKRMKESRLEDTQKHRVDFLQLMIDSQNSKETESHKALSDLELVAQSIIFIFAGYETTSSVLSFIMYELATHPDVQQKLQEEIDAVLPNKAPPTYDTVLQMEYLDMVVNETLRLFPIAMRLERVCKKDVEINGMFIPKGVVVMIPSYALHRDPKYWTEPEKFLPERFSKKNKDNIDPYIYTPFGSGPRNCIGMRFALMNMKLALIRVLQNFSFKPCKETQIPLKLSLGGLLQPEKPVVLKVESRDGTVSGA

Potency, active:
CC(=O)c1c(O)cc(O)cc1O 3.16 µM
COc1cccc([C@@H]2Oc3ccc(OC)cc3/C(=N/OC[C@@H](O)COCc3ccco3)[C@@H]2O)c1 3.16 µM
COc1ccc(-c2cc(=O)c3ccccc3o2)cc1 2 µM
COc1ccc(/C=C/N(CCc2ccc(OC)c(OC)c2)C(=O)C(F)(F)F)cc1 2 µM
COc1ccc(O[C@H]2C=C[C@@H](c3ccccc3)O[C@H]2COC(=O)CC/C(C)=N\O[C@@H](C)CN2CCCCc3nc(C)c(C)cc32)cc1 3.98 µM
CCCNC(=O)OC[C@@H]1O[C@H](CCO/N=C2\c3cc(OC)ccc3O[C@H](c3cccc(OC)c3)[C@H]2O)C=C[C@@H]1Oc1ccc(OC)cc1 5.01 µM
COc1c2c(cc3occ(-c4ccc5c(c4)OCO5)c(=O)c13)OC(C)(C)C=C2 2.51 µM
COc1cc2c(cc1OC)-c1c(oc3cc(O)cc(O)c3c1=O)CO2 10 µM
COc1ccc2c(c1)OC/C(=C/c1ccc(OC)c(OC)c1)C2=O 7.94 µM
CCO[C@H](c1cc(OC)cc([N+](=O)[O-])c1OC)[C@H](C)/C=C\CC(=O)OC 3.98 µM
C=C(C)C(O)/C=C/c1cccc(OC)c1 (stereo not given) 3.98 µM
C=C1C2CC[C@@]3(C)C(c4ccoc4)OC(=O)C[C@@]13OC1CC(OC(C)=O)C(C)(C)C(CC(=O)OC)[C@@]12C (stereo not given in full) 1.26 µM
COC(=O)C/C=C\[C@@H](C)[C@@H](/C=N\OC[C@@H]1O[C@H](c2ccccc2)C=C[C@@H]1Oc1ccc(OC)cc1)OC 3.16 µM
COc1cc(OC)c2c(=O)c(-c3ccc4c(c3)OCO4)coc2c1 6.31 µM
C=CC[C@@H]1C=C[C@H](Oc2ccc(C)cc2)[C@H](COC(=O)NCc2cccc3ccccc23)O1 3.16 µM
Cc1ccc(S(=O)(=O)N[C@H]2COC(=O)[C@@H](Cc3ccccc3)NC(=O)[C@@H](C)COC(=O)C/C=C\[C@@H]2C)cc1 3.98 µM
COc1cc(O)c(C(=O)/C=C/c2ccc(O)c(OC)c2)c(OC)c1 7.94 µM
COCOc1ccc(Br)cc1C(=O)[C@H]1O[C@H]1c1cccc(OC)c1 3.98 µM
CCCCC#CC1C=CC(Oc2ccc(C(=O)OC)cc2)C(COC(=O)OCC)O1 (stereo not given) 3.98 µM
COc1ccc(/C=C/C2=CC3(C)CC2(C)C(c2ccc(OC)cc2)CC3=O)cc1 (stereo not given) 5.01 µM
CC(C)=CCc1c(O)cc2occ(-c3ccc4c(c3)OCO4)c(=O)c2c1O 3.98 µM
COc1cccc(-c2cc(=O)c3ccc(OC)cc3o2)c1 7.94 µM
COc1ccc(O[C@H]2C=C[C@@H](c3ccccc3)O[C@@H]2CO/N=C(\C)CCN2CCCCc3nc(C)c(C)cc32)cc1 3.98 µM
CC1(C)C(=O)C=C[C@@]2(C)C1C=C[C@@]1(C)C2CC[C@@]2(C)C(c3ccoc3)OC(=O)C3OC312 (stereo not given in full) 7.94 µM
OCC1OC(c2ccc3c(c2)OCO3)C=CC1Oc1cc(Cl)cc(Cl)c1 (stereo not given) 0.316 µM
COc1cccc([C@@H]2Oc3ccc(OC)cc3/C(=N/O[C@@H](C)c3cc(-c4c(C)cc(C)cc4C)no3)[C@@H]2O)c1 1.58 µM
O=C1C=CC(=C(c2ccc(O)cc2)c2ccc(O)cc2)C=C1 20 µM
COc1cc(OC)c2c(OC)c(-c3ccc4c(c3)OCO4)c(=O)oc2c1 2.51 µM
Nc1nc2c(ncn2C2OC(COC(=O)c3ccccc3)C(OC(=O)c3ccccc3)C2OC(=O)c2ccccc2)c(=O)[nH]1 (stereo not given) 3.98 µM
C[C@@H](c1ccccc1)N1C(=O)[C@H]2[C@H]3[C@H](O)[C@H](O)C/C(=N/OC[C@@H](O)COCc4ccco4)[C@@H]3CC[C@@H]2C1=O 3.16 µM
CCCNC(=O)OC[C@@H]1O[C@H](CCO/N=C\[C@@H](C)[C@H](OCc2ccccc2)C(C)C)C=C[C@@H]1Oc1ccc(OC)cc1 3.98 µM
COC(=O)C[C@@H]1O[C@H]1[C@H](C)[C@@H](OC)C(C)C 3.98 µM
C/C=C/OC(=O)NC(c1ccccc1)[C@]1(C(C)=O)CCOC1=O (stereo not given in full) 0.0316 µM
CC(=O)Oc1c(-c2ccccc2)oc2c(CC=C(C)C)c3c(c(OC(C)=O)c2c1=O)C=CC(C)(C)O3 10 µM
CC(=O)OCC1OC(c2ccc3c(c2)OCO3)C=CC1OC(C)=O (stereo not given) 3.98 µM
C=CCC1C=CC(Oc2ccc(OC)cc2)C(COC(=O)c2ccc(Br)cc2)O1 (stereo not given) 3.16 µM
COc1ccc(O[C@H]2C=C[C@@H](c3ccccc3)O[C@H]2COC(=O)CC/C(C)=N\O[C@@H](C)c2cn([C@H]3COC[C@H]3O)nn2)cc1 3.98 µM
COc1ccc(O[C@H]2C=C[C@@H](c3ccccc3)O[C@H]2CO/N=C\C[C@@H]2C=C[C@H](OC(C)=O)[C@H](COC(C)=O)O2)cc1 3.98 µM
COc1ccc(-c2cc(=O)c3ccccc3o2)cc1OC 7.94 µM

Activity change, negative = inhibition, inactive:
COc1c(-c2coc3cc4c(cc3c2=O)CC(OC(C)=O)C(C)(C)O4)ccc2c1C=CC(C)(C)O2 (stereo not given) 65.8%
